Assay results: PubChem BioAssay
Calls of active or inactive are those of the source.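 Rule for the calls, unless noted: active = inhibition above 20% together with a positive visual image hit; inconclusive = visual image hit but inhibition not above 20%; inactive = no visual image hit.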

Columns and labels:
[1] = inhibitors of TNFa-induced NFkB p65 translocation, primary screen, imaging, HUVEC, MLSMR starter and 10KST1 sets (AID 438); conditions: HUVEC TNFa-induced p65 nuclear translocation; cell count: measured here: nuclei count (cytotoxicity indicator), at 2.08 µM; inhibition: at 2 µM, stronger effect = higher value, 0% TNFa-plus-vehicle, 100% no-TNFa wells;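 note: compound added about 3h40 before a 20 min TNFalpha stimulation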;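 for inhibition: signal is the nuclear over cytoplasmic p65 intensity ratio per well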
[2] = reduction of polyQ htt aggregates in cells – imaging, exon1htt(103Q)mCFP cells, high-content imaging, primary screen (AID 483;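 active = visual image review flags a hit and inhibition of aggregation exceeds 20%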;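 note: compound exposure lasted 3 days before fixation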;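 for nuclei count: percent of the per-plate median nuclei count of sample wells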); conditions: exon1htt(103Q)mCFP cell line, aggregate imaging, at 2 µM; inhibition of aggregation: stronger effect = higher value; nuclei count: measured here: cell count, toxicity
[3] = endothelial E-selectin expression blockers – imaging, HUVEC, immunofluorescence, MLSMR starter and 10KST1 sets, primary screen (AID 487;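 active = visually confirmed hit in the image check and inhibition above 20%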;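 for inhibition: signal is fraction of cell area covered by stained E-selectin grains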;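 for nuclei count: 100% = median nuclei count of all wells on the same plate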); conditions: HUVEC TNFalpha-induced E-selectin immunofluorescence imaging, at 2 µM; inhibition: stronger effect = higher value; nuclei count: measured here: cell number, toxicity
[4] = target: Voltage-gated potassium channel subunit beta-2 (Rattus norvegicus) (UniProt P62483); test: inhibitors of rat Kvbeta2 reductase activity – biochemical, NADPH fluorescence, primary screen (AID 622;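 active = fluorescence slope higher than the sample average by over 3 SD, cut at about -0.22 in these data, passing the limit was not always enough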;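 note: slope of raw intensity against log time taken from 70 to 1610 s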); conditions: recombinant KvBeta, 4-cyanobenzaldehyde reduction, at 10 µM, stronger effect = higher value
Chain of Voltage-gated potassium channel subunit beta-2 (Rattus norvegicus) (P62483 whole entry, looked up): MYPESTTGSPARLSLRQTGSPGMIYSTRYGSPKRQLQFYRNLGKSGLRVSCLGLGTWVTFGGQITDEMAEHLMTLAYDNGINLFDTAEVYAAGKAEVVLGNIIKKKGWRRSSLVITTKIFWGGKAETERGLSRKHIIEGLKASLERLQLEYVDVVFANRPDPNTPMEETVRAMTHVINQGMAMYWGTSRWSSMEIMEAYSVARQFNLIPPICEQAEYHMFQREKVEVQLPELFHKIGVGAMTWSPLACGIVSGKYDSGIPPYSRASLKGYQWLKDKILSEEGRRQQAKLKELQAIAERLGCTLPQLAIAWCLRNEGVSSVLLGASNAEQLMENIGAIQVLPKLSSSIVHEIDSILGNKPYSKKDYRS

[5] = target: Voltage-gated potassium channel subunit beta-2 (Rattus norvegicus) (UniProt P62483); test: enhancers of rat Kvbeta2 NADPH turnover – biochemical, NADPH fluorescence, primary screen (AID 623;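 active = NADPH fluorescence slope more negative than the mean of all samples by about 3 SD, 99.7% confidence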;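 note: fluorescence intensity change per second fitted from 20 to 320 s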); conditions: Recombinant KvBeta, NADPH fluorescence decrease slope, 10 min; at 10 µM; stronger effect = lower value
[6] = target: Alpha-2C adrenergic receptor (Homo sapiens) (UniProt P18825); test: compounds altering alpha2C-coupled GIRK flux – cell-based, HEK293 alpha2C/GIRK1/2, thallium flux, primary screen (AID 624;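 active = fluorescence slope after compound addition differing from the mean of all screened samples at 99.7% confidence, in either direction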;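 note: slope of fluorescence ratio to pre-addition baseline per second over 15 to 24 s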); conditions: thallium flux BTC fluorescence, at 10 µM, actives lie on both sides
Chain of Alpha-2C adrenergic receptor (Homo sapiens) (P18825 whole entry, looked up): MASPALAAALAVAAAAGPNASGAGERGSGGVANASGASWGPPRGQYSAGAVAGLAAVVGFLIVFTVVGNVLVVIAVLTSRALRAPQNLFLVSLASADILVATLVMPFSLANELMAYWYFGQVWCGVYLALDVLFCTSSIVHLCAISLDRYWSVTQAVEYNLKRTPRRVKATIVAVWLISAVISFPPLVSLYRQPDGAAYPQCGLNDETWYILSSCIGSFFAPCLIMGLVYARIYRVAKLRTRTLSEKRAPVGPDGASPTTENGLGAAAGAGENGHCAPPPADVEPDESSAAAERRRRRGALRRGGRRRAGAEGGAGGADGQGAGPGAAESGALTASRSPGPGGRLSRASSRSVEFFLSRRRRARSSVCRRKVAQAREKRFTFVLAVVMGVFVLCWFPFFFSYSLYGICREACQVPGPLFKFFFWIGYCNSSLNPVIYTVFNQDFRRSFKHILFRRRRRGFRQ

[7] = blockers of RIG-like receptor reporter activation – cell-based, Sendai virus stimulus, luciferase, 10K MLSCN set, TLR/RLR signaling modifier project, primary screen (AID 602276;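 active = inhibition at or above 50% at 10 µM; inactive = inhibition below 50%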;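 note: firefly luciferase from ISG56 promoter only with Renilla not read in this screen; 0% = Sendai virus plus DMSO and 100% = medium plus DMSO without virus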); conditions: HEK293 RL24 IRF3 luciferase reporter, at 10 µM, stronger effect = higher value
[8] = TLR3 IRF3 reporter activation blockers – cell-based, poly I:C stimulus, luciferase, 10K MLSCN set, primary screen (AID 602277;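 active = inhibition of the reporter signal at or above 50%; inactive = inhibition below 50%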); conditions: HEK293-TLR3 RL24 IRF3 luciferase reporter, at 10 µM, stronger effect = higher value

| Compound | cell count [1] | inhibition [1] | inhibition of aggregation [2] | nuclei count [2] [%] | inhibition [3] | nuclei count [3] [%] | fluorescence slope [4] | NADPH fluorescence slope [5] | slope [6] | inhibition [7] | inhibition [8] |
| --- | --- | --- | --- | --- | --- | --- | --- | --- | --- | --- | --- |
| C1=Nc2c(NCc3ccccc3)ncnc2Oc2ccccc21 | 305 | -0.2% (inactive) | 3.8% (inactive) | 98.1 | -17.3% (inactive) | 112 | -0.502 (inactive) | -2.6e-05 (inactive) | 0.00376 (inactive) | -11.5% (inactive) | 1.46% (inactive) |
| CCOC(=O)NC(=O)CSc1nnnn1-c1ccc(Cl)cc1 | 394 | 10% (inactive) | 2.2% (inactive) | 83.5 | -90.3% (inactive) | 110 | -0.297 (inactive) | 4.2e-05 (inactive) | 0.00637 (inactive) | 4.73% (inactive) | 15.2% (inactive) |
| OC(CN1CCCCC1)Cn1c(C(F)(F)F)nc2ccccc21 (stereo not drawn) | 730 | -17.7% (inactive) | 25.1% (inactive) | 122 | -98.5% (inactive) | 95.5 | -0.362 (inactive) | -7.1e-05 (inactive) | 0.00651 (inactive) | 12.8% (inactive) | 24.9% (inactive) |
| O=C(CSc1nnc(-c2cnccn2)n1Cc1ccco1)c1ccc(Cl)cc1 | 287 | 16.6% (inactive) | -32.9% (inactive) | 95.7 | -8.9% (inactive) | 124 | -0.473 (inactive) | 4.5e-06 (inactive) | 0.00285 (inactive) | 8.56% (inactive) | 22.1% (inactive) |
| COc1ccc2c(=O)c3c(=O)n(Cc4ccco4)c(-c4cc(OC)c(OC)c(OC)c4)nc3oc2c1 | 483 | -9.2% (inactive) | -28.3% (inactive) | 96.6 | -11.9% (inactive) | 121 | -0.525 (inactive) | 5.6e-06 (inactive) | 0.00457 (inactive) | 3.4% (inactive) | -1.04% (inactive) |
| COC(=O)c1cc2ccsc2n1CC(=O)Nc1cc(C)cc(C)c1 | 510 | -9.5% (inactive) | -2.7% (inactive) | 115 | -22.5% (inactive) | 109 | -0.374 (inactive) | 9.4e-06 (inactive) | 0.0119 (inactive) | -21% (inactive) | -31% (inactive) |
| Cc1ccc(C2c3c(oc4ccccc4c3=O)C(=O)N2c2nnc(C(C)C)s2)o1 (stereo not drawn) | 622 | -13.1% (inactive) | -21.4% (inactive) | 90.4 | -37.8% (inactive) | 102 | -0.436 (inactive) | -5.6e-05 (inactive) | 0.00484 (inactive) | 9.17% (inactive) | 19.7% (inactive) |
| CCC(C(=O)Nc1ccccc1C(=O)N1CCCC1)N1C(=O)c2ccccc2C1=O (stereo not drawn) | 623 | 16.8% (inactive) | -16.8% (inactive) | 109 | -112% (inactive) | 112 | -0.356 (inactive) | 9.2e-06 (inactive) | 0.0034 (inactive) | 4.49% (inactive) | 15.4% (inactive) |
| C#CC1(O)CC(C)N(C)C(C)C1 (stereo not drawn) | 266 | -0.3% (inactive) | 41.8% (active) | 71.2 | -76% (inactive) | 186 | -0.606 (inactive) | 3.5e-06 (inactive) | 0.00632 (inactive) | 11% (inactive) | 17.2% (inactive) |
| COc1ccccc1OCc1ccc(C(=O)Nc2ccncc2)o1 | 729 | -7.3% (inactive) | -9.4% (inactive) | 83.1 | -69% (inactive) | 120 | -0.508 (inactive) | -5.2e-05 (inactive) | 0.00528 (inactive) | 8.87% (inactive) | -20.1% (inactive) |
| Cc1ccccc1OCc1nnc(SCC(=O)NCc2ccccc2)n1C | 409 | 3.9% (inactive) | -6.5% (inactive) | 106 | -22.7% (inactive) | 120 | -0.521 (inactive) | 5.8e-06 (inactive) | 0.00575 (inactive) | 12% (inactive) | 23.6% (inactive) |
| Cc1ccc(C(=O)OCC(=O)Nc2ccc3c(c2)OCO3)o1 | 429 | 14.6% (inactive) | 17.6% (inactive) | 99.5 | 8.1% (inactive) | 112 | -0.595 (inactive) | -5.5e-05 (inactive) | 0.00785 (inactive) | -15.7% (inactive) | -12.9% (inactive) |
| CCN1C(=C2C(=O)c3ccccc3C2=O)C=Cc2ccccc21 | 347 | 23.3% (active) | -4% (inactive) | 107 | -27.1% (inactive) | 117 | -0.284 (inactive) | -1.4e-05 (inactive) | 0.00581 (inactive) | -14.8% (inactive) | -27.9% (inactive) |
| COCCn1cc(C(=O)c2ccccc2OCC(=O)Nc2cc(C)on2)cc(C#N)c1=O | 455 | 5.8% (inactive) | -23.9% (inactive) | 77.9 | -7% (inactive) | 97.9 | -0.368 (inactive) | 6.2e-06 (inactive) | 0.00464 (inactive) | 9.82% (inactive) | 15.9% (inactive) |
| CS(=O)(=O)N(CC(=O)Nc1cccc(F)c1)Cc1ccccc1 | 381 | -0.2% (inactive) | 2.5% (inactive) | 107 | -19.3% (inactive) | 106 | -0.467 (inactive) | -3.7e-05 (inactive) | 0.00637 (inactive) | 5.19% (inactive) | 30.7% (inactive) |
| Cc1ccc(OCc2nnc(SCC(=O)Nc3ccc4c(c3)OCO4)n2C)cc1 | 325 | -6.5% (inactive) | 7.6% (inactive) | 77.3 | -59.2% (inactive) | 103 | -0.409 (inactive) | -5.7e-05 (inactive) | 0.00504 (inactive) | 17.9% (inactive) | 12.7% (inactive) |
| O=C(CN1C(=O)COCC1=O)N1CCOCC1 | 377 | -7% (inactive) | 11.7% (inactive) | 108 | -35.1% (inactive) | 112 | -0.422 (inactive) | -0.00011 (inactive) | 0.00596 (inactive) | 9.66% (inactive) | 23.7% (inactive) |
| CCC12CN3CC(CC)(CN(C1)C3c1ccc(OC(C)C)cc1)C2=O (stereo not drawn) | 692 | 12.1% (inactive) | 10.5% (inactive) | 93.2 | -15.2% (inactive) | 94.3 | -0.528 (inactive) | -0.000143 (inactive) | 0.0058 (inactive) | 8.78% (inactive) | 15.9% (inactive) |
| CCSc1nnc(-c2ccc(OC)cc2)o1 | 651 | 11.1% (inactive) | 0% (inactive) | 99.1 | 61.5% (inactive) | 106 | -0.242 (inactive) | -1.2e-05 (inactive) | 0.00568 (inactive) | -34% (inactive) | -118% (inactive) |
| Cc1cc2ccccc2n1CCNC(=O)C1CC1 | 709 | -6.9% (inactive) | -3.6% (inactive) | 107 | -35% (inactive) | 120 | -0.42 (inactive) | -3.8e-05 (inactive) | 0.00596 (inactive) | 11.4% (inactive) | 33.2% (inactive) |
| CCC1CCCCN1S(=O)(=O)c1ccc(C(=O)Nc2nnc(-c3ccccc3Cl)o2)cc1 (stereo not drawn) | 322 | 5.2% (inactive) | -1.5% (inactive) | 107 | -52.8% (inactive) | 108 | -0.511 (inactive) | -3.2e-05 (inactive) | 0.00627 (inactive) | 18.8% (inactive) | 16.9% (inactive) |
| CCOC(=O)Cc1csc(NC(=O)CSc2nnc(C(C)C)n2CC)n1 | 812 | -6.2% (inactive) | 13.4% (inactive) | 89.5 | -33.7% (inactive) | 119 | -0.317 (inactive) | 1.9e-05 (inactive) | 0.00691 (inactive) | 18.4% (inactive) | 21.8% (inactive) |
| CCCn1c(SCC(=O)N2CCc3ccccc3C2)nc2c1c(=O)n(C)c(=O)n2C | 430 | -9.2% (inactive) | -13.1% (inactive) | 115 | -47.7% (inactive) | 117 | -0.303 (inactive) | 8.7e-06 (inactive) | 0.00547 (inactive) | 2.01% (inactive) | -39% (inactive) |
| CCOC(=O)N1CCC(NC(=O)C2CCCN(C(=O)c3cc4sccc4n3C)C2)CC1 (stereo not drawn) | 762 | -5.8% (inactive) | -4.7% (inactive) | 127 | -71.5% (inactive) | 123 | -0.556 (inactive) | -4.1e-05 (inactive) | 0.00546 (inactive) | 2.87% (inactive) | 25.3% (inactive) |
| COc1ccc(-n2nc(C(=O)NCC(=O)NCC3CCCO3)c3ccccc3c2=O)cc1 (stereo not drawn) | 355 | -1.7% (inactive) | 13.1% (inactive) | 91.3 | -15.9% (inactive) | 100 | -0.435 (inactive) | -1.9e-05 (inactive) | 0.0067 (inactive) | 16.2% (inactive) | 23.6% (inactive) |
| CC1=C(C(=O)NCc2ccccn2)C2(CCC(C)CC2)OC1=O (stereo not drawn) | 759 | -5% (inactive) | 16.1% (inactive) | 91.3 | 19.6% (inactive) | 110 | -0.521 (inactive) | -2.4e-05 (inactive) | 0.00608 (inactive) | 12.1% (inactive) | 26.9% (inactive) |
| O=C(CN(Cc1ccco1)C(=O)c1cc(=O)[nH]c2ccccc12)Nc1ccccc1Br | 498 | -22.4% (inactive) | 11.6% (inactive) | 103 | 10.6% (inactive) | 105 | -0.58 (inactive) | -4.1e-05 (inactive) | 0.00457 (inactive) | 16% (inactive) | 16.8% (inactive) |
| CCCCN(C)Cc1c(O)ccc2c(-c3ccccc3)cc(=O)oc12 | 303 | 0.3% (inactive) | 5% (inactive) | 103 | -26.5% (inactive) | 96.4 | -0.158 (active) | -2.3e-05 (inactive) | 0.00475 (inactive) | -3.57% (inactive) | 28.4% (inactive) |
